Assay results published in PubChem BioAssay AID1159580 (chemical genetic matrix, 2015).
Hit rate of the full screen: of about 5,500 compounds, about 2,000 (36%) were called active. Not shown: some 18% with an inconclusive outcome. Rule as the data show it: active = normalized growth mostly below about 0.91 (no sharp cut-off); inconclusive = no clear call, values can overlap the other calls; inactive = mostly above about 0.92. The list shows a part of the results.

Test: chemical genetic growth profiling, strain panel (AID 1159580);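 also: tested at 20 µM; growth read once vehicle control cultures reached saturation at 30 °C; 1 = growth at the plate median or of vehicle wells; lower values mean less growth of the strain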
Conditions: growth OD

Measured: normalized growth

NCC(CC(=O)O)c1ccc(Cl)s1 (stereo unspecified)
inactive: S. cerevisiae deletion strains, locus YAL013W, strain DEP1, active compounds read low 0.991 | S. cerevisiae deletion strains, locus YBR021W, strain FUR4, active compounds read low 0.96 | S. cerevisiae deletion strains, locus YBR229C, strain ROT2, active compounds read low 0.99 | S. cerevisiae deletion strains, locus YCL029C, strain bik1, active compounds read low 0.985 | S. cerevisiae deletion strains, locus YDL035C, strain GPR1, active compounds read low 0.994 | S. cerevisiae deletion strains, locus YDL074C, strain BRE1, active compounds read low 1.02 | S. cerevisiae deletion strains, locus YDL101C, strain DUN1, active compounds read low 0.992 | S. cerevisiae deletion strains, locus YDL134C, strain PPH21, active compounds read low 0.982 | S. cerevisiae deletion strains, locus YDL185W, strain tfp1, active compounds read low 0.978 | S. cerevisiae deletion strains, locus YDL192W, strain arf1, active compounds read low 0.987 | S. cerevisiae deletion strains, locus YDR101C, strain arx1, active compounds read low 0.998 | S. cerevisiae deletion strains, locus YDR150W, strain NUM1, active compounds read low 1 | S. cerevisiae deletion strains, locus YDR162C, strain NBP2, active compounds read low 1.03 | S. cerevisiae deletion strains, locus YDR318W, strain mcm21, active compounds read low 0.968 | S. cerevisiae deletion strains, locus YDR388W, active compounds read low 0.99 | S. cerevisiae deletion strains, locus YDR502C, strain sam2, active compounds read low 0.996 | S. cerevisiae deletion strains, locus YEL061C, strain CIN8, active compounds read low 0.994 | S. cerevisiae deletion strains, locus YER110C, active compounds read low 0.979 | S. cerevisiae deletion strains, locus YER155C, strain BEM2, active compounds read low 1 | S. cerevisiae deletion strains, locus YER167W, strain BCK2, active compounds read low 0.973 | S. cerevisiae deletion strains, locus YGL078C, strain dbp3, active compounds read low 0.995 | S. cerevisiae deletion strains, locus YGL086W, strain mad1, active compounds read low 0.958 | S. cerevisiae deletion strains, locus YGL248W, strain PDE1, active compounds read low 0.987 | S. cerevisiae deletion strains, locus YGR078C, strain PAC10, active compounds read low 0.994 | S. cerevisiae deletion strains, locus YGR135W, strain pre9, active compounds read low 0.974 | S. cerevisiae deletion strains, locus YGR229C, strain SMI1, active compounds read low 0.958 | S. cerevisiae deletion strains, locus YGR252W, strain gcn5, active compounds read low 0.926 | S. cerevisiae deletion strains, locus YHR030C, strain SLT2, active compounds read low 0.989 | S. cerevisiae deletion strains, locus YHR079C, strain IRE1 (second series), active compounds read low 0.992 | S. cerevisiae deletion strains, locus YHR094C, strain hxt1, active compounds read low 0.991 | S. cerevisiae deletion strains, locus YHR129C, strain ARP1, active compounds read low 0.99 | S. cerevisiae deletion strains, locus YHR200W, strain rpn10, active compounds read low 0.978 | S. cerevisiae deletion strains, locus YIL066C, strain RNR3, active compounds read low 0.979 | S. cerevisiae deletion strains, locus YIL073C, strain SPO22, active compounds read low 0.959 | S. cerevisiae deletion strains, locus YIL125W, strain kgd1, active compounds read low 1.01 | S. cerevisiae deletion strains, locus YIR030C, strain dcg1, active compounds read low 0.993 | S. cerevisiae deletion strains, locus YJL095W, strain BCK1, active compounds read low 0.991 | S. cerevisiae deletion strains, locus YJL134W, strain LCB3, active compounds read low 0.989 | S. cerevisiae deletion strains, locus YJL168C, strain set2, active compounds read low 0.996 | S. cerevisiae deletion strains, locus YJL187C, strain SWE1 (second series), active compounds read low 0.999 | S. cerevisiae deletion strains, locus YJR043C, strain POL32, active compounds read low 0.964 | S. cerevisiae deletion strains, locus YJR075W, strain HOC1, active compounds read low 1.06 | S. cerevisiae deletion strains, locus YKL009W, strain mrt4, active compounds read low 1 | S. cerevisiae deletion strains, locus YKL068W, active compounds read low 0.989 | S. cerevisiae deletion strains, locus YKL085W, strain MDH1 (second series), active compounds read low 1.02 | S. cerevisiae deletion strains, locus YKL085W, strain MDH1, active compounds read low 1.02 | S. cerevisiae deletion strains, locus YKL190W, strain CNB1, active compounds read low 0.997 | S. cerevisiae deletion strains, locus YKR001C, strain vps1, active compounds read low 0.947 | S. cerevisiae deletion strains, locus YLR039C, strain RIC1, active compounds read low 1.01 | S. cerevisiae deletion strains, locus YLR058C, strain SHM2, active compounds read low 0.985 | S. cerevisiae deletion strains, locus YLR102C, strain apc9, active compounds read low 0.998 | S. cerevisiae deletion strains, locus YLR262C, strain YPT6, active compounds read low 1.03 | S. cerevisiae deletion strains, locus YLR268W, strain sec22, active compounds read low 0.988 | S. cerevisiae deletion strains, locus YLR330W, strain CHS5, active compounds read low 0.993 | S. cerevisiae deletion strains, locus YLR342W, strain FKS1 (second series), active compounds read low 0.978 | S. cerevisiae deletion strains, locus YLR371W, strain rom2, active compounds read low 0.986 | S. cerevisiae deletion strains, locus YLR418C, strain cdc73, active compounds read low 0.914 | S. cerevisiae deletion strains, locus YML016C, strain PPZ1, active compounds read low 0.984 | S. cerevisiae deletion strains, locus YML032C, strain rad52, active compounds read low 0.963 | S. cerevisiae deletion strains, locus YML124C, strain tub3, active compounds read low 0.979 | S. cerevisiae deletion strains, locus YMR078C, strain ctf18, active compounds read low 0.989 | S. cerevisiae deletion strains, locus YMR223W, strain ubp8, active compounds read low 0.958 | S. cerevisiae deletion strains, locus YMR263W, strain SAP30, active compounds read low 1.01 | S. cerevisiae deletion strains, locus YMR307W, strain GAS1, active compounds read low 0.959 | S. cerevisiae deletion strains, locus YNL067W, strain RPL9B, active compounds read low 1.02 | S. cerevisiae deletion strains, locus YNL128W, strain TEP1, active compounds read low 1.02 | S. cerevisiae deletion strains, locus YNL153C, strain GIM3, active compounds read low 1.02 | S. cerevisiae deletion strains, locus YNL233W, strain BNI4, active compounds read low 0.989 | S. cerevisiae deletion strains, locus YNL250W, strain rad50, active compounds read low 0.995 | S. cerevisiae deletion strains, locus YNL271C, strain bni1, active compounds read low 0.988 | S. cerevisiae deletion strains, locus YNL298W, strain CLA4, active compounds read low 0.988 | S. cerevisiae deletion strains, locus YNL307C, strain MCK1, active compounds read low 0.954 | S. cerevisiae deletion strains, locus YNL322C, strain KRE1, active compounds read low 0.999 | S. cerevisiae deletion strains, locus YNR052C, strain pop2, active compounds read low 0.981 | S. cerevisiae deletion strains, locus YOL006C, strain TOP1, active compounds read low 0.973 | S. cerevisiae deletion strains, locus YOL012C, strain htz1 1.87 | S. cerevisiae deletion strains, locus YOL147C, strain pex11, active compounds read low 0.998 | S. cerevisiae deletion strains, locus YOR061W, strain CKA2, active compounds read low 0.997 | S. cerevisiae deletion strains, locus YOR069W, strain VPS5, active compounds read low 0.983 | S. cerevisiae deletion strains, locus YOR136W, strain idh2, active compounds read low 0.981 | S. cerevisiae deletion strains, locus YOR144C, strain elg1, active compounds read low 0.987 | S. cerevisiae deletion strains, locus YOR184W, strain ser1, active compounds read low 0.94 | S. cerevisiae deletion strains, locus YOR316C, strain cot1, active compounds read low 0.992 | S. cerevisiae deletion strains, locus YPL055C, strain LGE1, active compounds read low 1.05 | S. cerevisiae deletion strains, locus YPL241C, strain CIN2, active compounds read low 0.993 | S. cerevisiae deletion strains, locus YPR119W, strain clb2, active compounds read low 0.994 | S. cerevisiae deletion strains, locus YPR141C, strain kar3, active compounds read low 0.982 | S. cerevisiae deletion strains, locus YPR163C, strain tif3, active compounds read low 0.991 | S. cerevisiae deletion strains, locus YPR167C, strain met16, active compounds read low 0.99 | S. cerevisiae deletion strains, strain wtn01, active compounds read low 0.988 | S. cerevisiae strains, strain wild type, active compounds read low 0.979
